PNC inhibitor = blocks assembly of the perinucleolar compartment | PC3M PTB-GFP, PNC prevalence imaging, 16 h; active compounds read low | activity change (PNC), negative = inhibition, % at 10 µM | 140,000 tested, 3.1% active;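 active means readout at or below -70, meaning at least 70% loss of cells showing the perinucleolar compartment, a nuclear body marking cancer cells; inconclusive means readout between -30 and a set limit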;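 further: plate controls were DMSO wells for no effect and camptothecin positive control wells for full effect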
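Read-out is percentage of cells bearing a perinucleolar compartment, from automated 20x imaging of fixed, Hoechst-stained PC3M PTB-GFP cells. Cells were seeded 4 h, then exposed 16 h to compound (23 nl of library stock) in duplicate plates.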
HPGD block = HPGD (human) dehydrogenase inhibition; purified HPGD, NADH fluorescence kinetic, PGE2 substrate; Potency, µM, without a hit: top-dose activity change, negative = inhibition, hits mostly inhibitors; 150,000 tested, 4.3% active; further: potency means the concentration at half of the fitted maximal effect
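NADH formation kinetics: reaction with 30 uM PGE2 and 1 mM NAD+ (final), 20 nM enzyme, Tris-HCl pH 8 with Tween 20, after 15 min compound preincubation at room temperature. Fluorescence change, last versus first of five reads.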
ALDH1A1 block = blocks purified human ALDH1A1 activity. P00352. Purified ALDH1A1, NADH fluorescence, propionaldehyde substrate. Potency, µM (series often up to 75.3 µM), for inactives: at the top dose activity, negative = inhibition, hits mostly inhibitors. 220,000 tested, 7.3% active. AID 1030;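 further: potency means the concentration at half of the fitted maximal effect; plate controls were no enzyme wells and a reference inhibitor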
Target sequence (P00352 whole entry, looked up): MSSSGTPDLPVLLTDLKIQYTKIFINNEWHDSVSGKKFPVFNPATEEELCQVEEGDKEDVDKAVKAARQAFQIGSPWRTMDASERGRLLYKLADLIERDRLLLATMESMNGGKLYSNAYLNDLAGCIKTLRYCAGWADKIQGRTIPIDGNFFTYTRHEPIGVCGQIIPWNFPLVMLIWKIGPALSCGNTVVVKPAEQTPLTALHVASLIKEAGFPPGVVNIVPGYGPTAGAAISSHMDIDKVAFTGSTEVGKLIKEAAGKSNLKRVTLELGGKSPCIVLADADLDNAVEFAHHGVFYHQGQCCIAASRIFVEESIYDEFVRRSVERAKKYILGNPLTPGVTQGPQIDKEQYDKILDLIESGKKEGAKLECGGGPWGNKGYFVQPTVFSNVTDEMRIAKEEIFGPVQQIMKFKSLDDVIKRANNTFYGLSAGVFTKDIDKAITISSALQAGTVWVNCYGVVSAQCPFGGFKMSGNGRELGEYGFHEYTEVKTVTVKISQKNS
Starred values were filed as active, the others as inactive; ? = inconclusive; nt = not tested or not shown; ! = a repeat was not active; [ ] = another dose, or the depositor's remark. Sampled rows, rich in hits. Any-hit rate of the full collection: about 11%. Unless noted, the call rests on the fitted dose curve; in most records, active means well fitted inhibition curve with a large enough effect (not every such curve was filed as active); inconclusive means small, poorly fitted or top-dose-only effect, or another doubt; inactive means no such curve, though single readings can be large or run the other way. Unless noted, on the % scale 0 is the no-effect control and ±100 the full control effect.

SMILES	PNC inhibitor	HPGD block	ALDH1A1 block
CCN(Cc1ccccc1)S(=O)(=O)c1ccc2c(c1)NC(=O)CC(=O)N2	nt	nt	14µM*
COc1ccc(/C=N/NC(=O)c2nn(-c3ccc(C)c(C)c3)c(=O)c3ccccc23)cc1	?	?	-10%
Cc1ccc(S(=O)(=O)/C(C#N)=C/c2c(N3CCOCC3)nc3ccccn3c2=O)cc1	?	16µM*	2%
CCOC(=O)C1C(c2cc(OC)c(OC)c(OC)c2)NC(=S)NC1(O)C(F)(F)F (configuration not stated)	?	32µM*	?
CC(C(=O)NC1C(=O)N2C(C(=O)O)=C(CSc3nnnn3C)CSC12)n1cc(Br)cn1 (configuration not stated)	nt	nt	15µM*
Cc1ccc(C)c2c(N)c3c(nc12)CCCCC3 (tested in a mixture with another compound)	nt	nt	5%
CCN(CC)c1ccc(NC(=O)C(C)C)cc1	-15	-2%	7%
O=C(O)c1cc(-n2nnnc2SCc2ccccc2F)ccc1Cl	nt	nt	10µM*
O=C(Nc1ccc(CN2CCCCC2)cc1)c1ccc2c(c1)OCO2	46	28µM*	-1%
CC(C)c1nn2c(=O)cc(O)nc2s1	39	-8%	-7%
CCCc1[nH]n(-c2nc3ccccc3s2)c(=O)c1C=NCCCN(CC)CC	nt	nt	-2%
O=C(CC1SC2=NCCN2C1=O)Nc1ccc(Br)cc1 (configuration not stated)	?	-3%	3%
O=Cc1ccc(Oc2ccc(F)cc2)nc1	nt	nt	16µM*
O=C(CCn1c(=O)c2ccccc2n(Cc2cc(=O)n3ccccc3n2)c1=O)NCc1ccco1	-15	?	?
CC(=O)c1cc2c(cc1NS(=O)(=O)c1ccc(F)cc1)OCO2	nt	nt	16%
COC(=O)c1ccc(NC(=O)CN2CCN(S(=O)(=O)c3cc(Cl)ccc3OC)CC2)cc1	-8	-31%	2µM*
CC1=CC(C)(C)n2c(O)c(N=N)c3cc(C)cc1c32	-5	-8%	-4%
O=S(=O)(Nc1cccc(-c2nnco2)c1)c1ccc(F)cc1F	nt	nt	10%
O=C1CCCN1CCCN1C(=O)N[C@@H](Cc2ccccc2)C1=O	-5	-11%	4%
CC[C@](C)(CN(C)C)OC(=O)c1ccccc1	nt	-1%	9%[20.9 µM]
Cc1ccccc1NC(NC(=O)c1cccs1)C(Cl)(Cl)Cl (configuration not stated)	63	-9%	-2%
CC(=O)Nc1ccc(OCC(O)CN2CCN(c3ccc(Cl)cc3)CC2)cc1 (configuration not stated)	-100*	-4%	3%
COC(=O)c1c(NC(=O)COC(=O)[C@@H](NS(=O)(=O)c2ccc(C)cc2)C(C)C)sc2c1CCC2	-18	?	?
CCc1cc2cc3c(cc2nc1SCC(=O)N1CCN(C(=O)c2ccco2)CC1)OCO3	-24	-17%	?
C/C(=N\NC(=O)c1cccs1)c1ccc2c(c1)OCO2	nt	nt	2%
SMILES	PNC inhibitor	HPGD block	ALDH1A1 block
COCCn1c(SCC(=O)N2CCCc3ccccc32)nc2ccccc2c1=O	3	-7%	25µM*
C[C@@]12CCC3c4ccc(OS(=O)(=O)O)cc4CCC3C1CCC2O (some centres not stated)	nt	-11%	9%
O=C(Oc1ccccc1)n1c(=O)oc2ccc(Cl)cc21	nt	-5%	1%
C=C(C)CC1(c2ccccc2)Oc2ccccc2-c2nc3cc(Cl)c(Cl)cc3nc21 (configuration not stated)	nt	nt	-17%[13.5 µM]
Cc1nc2ccc(Cl)cc2nc(C)/c1=N\O	10	-4%	?
Cc1cccc(NC(=O)Cn2cccc2)c1	19	-5%	1%
Cn1c(Sc2ccc(-c3cccnc3)n2C)ccc1-c1cccnc1	nt	-5%	-6%[13.5 µM]
Cc1nnc(NC(=O)C(C)Oc2ccc3c(C)cc(=O)oc3c2)s1 (configuration not stated)	-107*	?	?
C=CCC(CC=C)(NC(=O)c1cccc(C)c1)c1ccccc1	50	-9%	-3%
Nc1nonc1-c1noc(-c2ccccc2)n1	-100*	-8%	4%
CCCN(CCC)S(=O)(=O)c1ccc(Cl)c(OC)c1	nt	nt	2%
CC(=O)OC1C[C@@]2(C)C(c3ccoc3)OC(=O)C3O[C@@]32[C@]2(C)C(OC(C)=O)CC3C(C)(C)C(OC(C)=O)CC(OC(C)=O)[C@@]3(C)C12 (some centres not stated)	nt	21%	5%
Cc1ccc(C(=O)Nc2c(C)n(C)n(-c3ccccc3)c2=O)cc1S(=O)(=O)N1CCOCC1	26	-7%	8%
CC1CCCN(c2ccc(C(=O)OCn3nnc4ccccc4c3=O)cc2[N+](=O)[O-])C1 (configuration not stated)	-22	16µM*	-2%
COc1ccc(OC)c(-c2c3c([nH]c(=S)c2C#N)CCCC3)c1	nt	nt	-9%
CCOc1nc(NCc2ccco2)nc(Nc2ccc(OC)cc2)n1	?	-13%	20µM*
O=C1C2=CC[C@H]3C(=O)N(Cc4ccccc4)C(=O)[C@@H]3[C@@H]2[C@H](O)[C@@H]2O[C@H]12	nt	nt	-1%[13.5 µM]
N#CC(=C1CCCC1)c1nc(-c2ccccc2O)cs1	?	?	25µM*

Screens: PubChem, National Center for Advancing Translational Sciences (NCATS)
